Laboratory results reported in PubChem BioAssay AID1259312 (Keith Lab, Institute of Cancer Science, University of …, 2017).
In all, about 4,500 compounds went through this assay and about 200 (4.4%) were called active. This excerpt belongs to a sample that is enriched for actives. A number with no mark means an inactive call.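 The calls were made as follows: active = cell survival measured by absorbance rises more than 2.5-fold over infected cells without compound; inactive = the rest.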

Experiment: survival after telomere uncapping, modulators, primary screen, cell-based (AID 1259312);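 also: virus expresses mutant telomerase RNA that uncaps telomeres and kills cells; compound added 2 days after infection so exposure lasts 3 days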
Conditions: HCT116 + Ad-hTR-mut, MTT, 5 d; at 10 µM, hits give high values

Row | Compound | fold change
1 | O=c1[nH]n2cc(-c3n[nH]c(-c4cnc5c(Br)c(=O)[nH]n5c4)c3[N+](=O)[O-])cnc2c1Br | 3.53 (active)
2 | O=c1[nH]c2ccc(F)cc2c(=O)c2ccccc12 | 1.22
3 | O=[N+]([O-])c1cc(CN2CCCC2)c2cccnc2c1O | 3.06 (active)
4 | Fc1ccc(-c2csc(N3CCN(CCCN4c5ccccc5Sc5ccc(C(F)(F)F)cc54)CC3)n2)cc1 | 1.16
5 | O=C(NCCOC(=O)Nc1ccc(Cl)c(Cl)c1)Nc1ccc(Cl)c(Cl)c1 | -1.04
6 | CCn1c(-c2ccccc2)nn(CN2CCOCC2)c1=S | 1.15
7 | O=C(O)COc1ccc(Br)cc1/C=C1/NC(=O)NC1=O | 1.24
8 | CN1CCN(Cc2cc([N+](=O)[O-])c(O)c3ncccc23)CC1 | 2.98 (active)
9 | COc1ccc(NC(=O)Nc2cccc(Cl)c2)cc1 | 1.1
10 | O=c1ccn([C@H]2CCC(CO)O2)c(=O)[nH]1 (stereo partly drawn) | -1.46
11 | Cc1[nH]nc2c1C(c1ccncc1)C(C#N)=C(N)O2 (stereo not drawn) | 2.49
12 | Cc1cc(Cl)c2ccccc2n1 | -1.67
13 | Cc1sc(NC(=O)Cn2cnc([N+](=O)[O-])n2)c(C(N)=O)c1C | 1.35
14 | COC(=O)CNC(=O)c1ccn[nH]1 | -1.28
15 | O=c1[nH]nc(CSCc2ccc(Cl)cc2)[nH]1 | inactive
16 | N#C/C(=C\c1ccc2c(c1)OCO2)c1ccccn1 | -2.23
17 | COc1ccc(Oc2coc3cc(O)ccc3c2=O)cc1 | -2.75
18 | O=[N+]([O-])c1ccc(N2CCN(S(=O)(=O)c3ccc(Br)cc3)CC2)cc1 | 1.35
19 | COC(=O)c1cc2cc(Br)ccc2o1 | -2.17
20 | CC(=O)OC1CCC2(C)C(=CCC3C2CCC2(C)C(C(C)O)CCC32)C1 (stereo not drawn) | 3.23 (active)
21 | Cc1ccc(-c2n[nH]c(=S)n2C)cc1Cl | -1.92
22 | COC(=O)Cn1cnc([N+](=O)[O-])n1 | -1.14
23 | NNC(=S)Nc1ccccc1 | 2.03

Row | Compound | fold change
24 | O=S(=O)(c1ccccc1)N1CCN(C(c2ccccc2)c2ccccc2)CC1 | 3.51 (active)
25 | CNC(=S)Nc1ccccc1 | -1.89
26 | N=C(N)SCc1ccc(Cl)cc1 | 2.73 (active)
27 | Cc1ccc2c(c1)-c1c(ssc1=S)C(C)(C)N2 | 2.39
28 | Cc1nc2ccccc2nc1C | -2.23
29 | Oc1c(Br)cc(Br)cc1C=Nc1ccc(F)cc1 | inactive
30 | CCN(C(=O)c1sc(NC(=O)CCl)c(C#N)c1C)C1CCCCC1 | -1.18
31 | CC1(C)C=Cc2c(c3ccccc3[nH]c2=O)O1 | -1.4
32 | Nc1nnc(SCC(=O)N2CCCC2)s1 | 1.32
33 | COc1cc2c(cc1N)OCO2 | -1.08
34 | O=[N+]([O-])c1ccccc1-n1ccnc1 | -1.71
35 | CC(=O)OC[C@H]1O[C@@H](n2ncc(=O)[nH]c2=O)[C@H](OC(C)=O)[C@@H]1OC(C)=O | -1.81
36 | Cn1c(COc2ccc(C3CCCCC3)cc2)n[nH]c1=S | 2.92 (active)
37 | CC1(C)[C@H]2CCC1(CS(=O)(=O)N(C1CCCCC1)C1CCCCC1)C(O)C2 (stereo partly drawn) | -1.17
38 | O=C(O)CCCn1c(O)c(/C=C2/C=c3ccccc3=NC2=O)sc1=S | active
39 | COc1ccc(N=Nc2c(N)n[nH]c2N)cc1 | active
40 | N#CCN(CC#N)C(=O)c1cccs1 | 4.34 (active)
41 | NC(=O)c1c(NC(=O)CN2CCCCC2)sc2c1CCCC2 | -1.75
42 | COc1ccc(-c2cc(=O)c3ccc(O)cc3o2)cc1 | -1.7
43 | Clc1cccc(Cl)c1-c1noc(CSc2nc3ccccc3s2)n1 | -1.38
44 | O=[N+]([O-])c1ccc(Cl)cc1NCc1ccco1 | -1.31
45 | O=[N+]([O-])c1ccccc1NC1CCCCC1 | 1.67
46 | Nc1cc(N2CCOCC2)ccc1[N+](=O)[O-] | 3.38 (active)

Row | Compound | fold change
47 | COc1ccc(C2C(C#N)=C(N)NC(C(C#N)C#N)=C2C#N)cc1OC (stereo not drawn) | -1.8
48 | CCOC(=O)c1ccc(C2C(C#N)=C(N)Oc3cc(C)oc(=O)c32)o1 (stereo not drawn) | -1.07
49 | N#CCS/C(SCC(=O)c1ccc(Br)cc1)=C(/C#N)C(=O)c1ccc(Br)cc1 | 1.41
50 | COc1ccc(-c2nn(CN3CCN(C(c4ccccc4)c4ccccc4)CC3)c(=S)n2C)cc1 | -1.05
51 | CCCCCCCCCCCCCCCC(=O)O | 1.25
52 | O=[N+]([O-])c1c(Sc2nnnn2C2CCCCC2)ncnc1Sc1nnnn1C1CCCCC1 | 1.21
53 | CNCC1COCCO1 (stereo not drawn) | -2.02
54 | O=C(O)/C=C/c1ccc(F)c(Br)c1 | -1.15
55 | Cc1cc(=O)[nH]c(SCc2ccon2)n1 | inactive
56 | O=C(O)C1=C/C(=C(/c2ccccc2)c2cc(C(=O)O)c(O)c3ccccc23)c2ccccc2C1=O | 1.42
57 | N#CC1(C#N)C(c2c(F)cccc2Cl)[C@@H](C(=O)c2ccc(F)cc2)N2c3ccccc3C=C[C@@H]21 (stereo partly drawn) | 3.43 (active)
58 | Cc1cc(C)nc(Nc2ccc(N3CCOCC3)cc2)n1 | -1.54
59 | O=C1N=C(N2CCCC2)S/C1=C\c1ccc(Cl)cc1 | -1.52
60 | CN1CCC2(CC1)C(C#N)=C(O)NC1=C2C(=O)CC(C)(C)C1 | -1.33
61 | NCCCCn1ccnc1 | 2.97 (active)
62 | N#CC1=C(N)N(Cc2ccccc2)C2=C(COC/C2=C/c2cccnc2)C1c1cccnc1 (stereo not drawn) | 2.64 (active)
63 | N#Cc1c(C(F)(F)F)cc(-c2cccs2)oc1=S | -2.59
64 | Clc1nc2ccccc2nc1-c1ccccc1 | -1.36
65 | c1ccc2c(c1)nnn2CN1CCN(c2ccc3c(c2)OCO3)CC1 | -1.48
66 | O=S(=O)(NCc1cccnc1)c1cccs1 | -1.29
67 | Clc1ccc(Cl)c(N=Cc2cc3ccccc3nc2Cl)c1 | 1.49
68 | Cc1sc2c(c1C)C(=O)NC(/C=C/c1ccc3c(c1)OCO3)N2 (stereo not drawn) | -1.11
